# Compound activity (PubChem)
# Only some compounds are listed: those with a hit (about 13% of all), similar ones and a draw of the others.
# USP17 inh = blocks human USP17 ubiquitin-rhodamine cleavage | A8MUK1 | purified USP17, Ub-rhodamine cleavage fluorescence, 3 h | inhibition, % at 50 µM | hit rate 6.5% among 47,000
# USP30 block = blocks human USP30 ubiquitin-rhodamine cleavage; Q70CQ3; purified USP30, Ub-rhodamine cleavage fluorescence; inhibition, % at 25 µM; hit rate 5.3% among 47,000; AID 1645860
# USP8 block = blocks human USP8 ubiquitin-rhodamine cleavage; P40818; purified USP8, Ub-rhodamine cleavage fluorescence, 30 min; inhibition, % at 20 µM; hit rate 4.2% among 47,000; AID 1645853
# USP28 inh = blocks human USP28 ubiquitin-rhodamine cleavage; Q96RU2; purified USP28, Ub-rhodamine cleavage fluorescence, 30 min; inhibition, % at 25 µM; hit rate 3% among 47,000; AID 1645857
# USP10 inh = blocks human USP10 ubiquitin-rhodamine cleavage. Q14694. purified USP10, Ub-rhodamine fluorescence, 60 min. inhibition, % at 20 µM. hit rate 1.1% among 47,000. AID 1645856
# Target sequence (Q14694 whole entry, looked up): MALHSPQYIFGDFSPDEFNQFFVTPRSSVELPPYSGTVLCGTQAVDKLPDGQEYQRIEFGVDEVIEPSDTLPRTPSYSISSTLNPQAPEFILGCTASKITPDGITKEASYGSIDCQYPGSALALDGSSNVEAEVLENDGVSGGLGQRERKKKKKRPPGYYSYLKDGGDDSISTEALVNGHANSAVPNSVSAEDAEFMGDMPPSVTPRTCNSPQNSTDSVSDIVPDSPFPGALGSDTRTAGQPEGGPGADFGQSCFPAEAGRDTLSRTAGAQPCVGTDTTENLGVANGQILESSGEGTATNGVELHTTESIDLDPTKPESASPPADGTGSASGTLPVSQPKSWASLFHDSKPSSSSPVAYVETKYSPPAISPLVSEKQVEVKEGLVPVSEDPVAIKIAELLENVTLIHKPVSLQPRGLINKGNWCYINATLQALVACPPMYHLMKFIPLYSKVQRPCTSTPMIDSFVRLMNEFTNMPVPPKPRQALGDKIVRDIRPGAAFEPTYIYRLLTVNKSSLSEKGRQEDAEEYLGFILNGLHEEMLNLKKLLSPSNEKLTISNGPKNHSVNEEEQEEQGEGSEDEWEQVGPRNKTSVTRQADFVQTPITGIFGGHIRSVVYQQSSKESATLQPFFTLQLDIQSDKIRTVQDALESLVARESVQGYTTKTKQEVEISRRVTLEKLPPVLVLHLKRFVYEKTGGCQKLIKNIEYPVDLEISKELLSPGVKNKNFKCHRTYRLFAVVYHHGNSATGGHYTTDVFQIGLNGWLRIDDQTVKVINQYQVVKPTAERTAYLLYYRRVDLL
# Numbers without * were called inactive; . = no result given. Rule as the data show it: active = inhibition above about 30%; inactive = the rest.
SMILES,USP17 inh,USP30 block,USP8 block,USP28 inh,USP10 inh
Cc1ccccc1C(=O)c1ccc(C(=O)NC2CCCCCC2)[nH]1,14,52*,41*,4,11
COc1ccc(OC)c(NC(=O)CSc2nc(C)nc3c2oc2ccccc23)c1,61*,18,3,8,1
O=C(NC1CCCC1)c1cccn1Cc1noc(-c2ccccc2)n1,16,25,32*,11,3
CN(C)c1ccc(C2C3=C(CC(C)(C)CC3=O)Nc3ccccc3N2C(=O)Cc2ccccc2)cc1 (stereo not drawn),-9,-102,-8,-22,-5
Cc1cc(NC(=O)c2oc3c(F)cccc3c2C)no1,-7,-135,6,-27,-5
CCOc1cccc(CN2Cc3ccccc3OCC2=O)c1,-3,.,3,.,0
CC1CCN(C(=O)c2cnc3ccccc3c2S(=O)(=O)c2ccc(Cl)cc2)CC1,19,38*,5,20,8
c1cc(C2CC2)n2ncnc2n1,6,4,-65,2,6
COc1ccccc1-n1cc(C(=O)c2cc(F)ccc2O)cc(C(C)=O)c1=O,-30,-276,33*,-113,-9
Cc1ccc(CN2C[C@H]3NC(=O)c4ccccc4C(=O)[C@@]3(C)C2)s1,3,11,7,1,-1
COc1ccc(-c2cc3nc(NCCc4ccc(S(N)(=O)=O)cc4)ccn3n2)cc1,41*,10,-63,17,-5
COCCN(C)C(=O)c1c2c(NCC3CC3)ncnc2n2ccccc12,-60,-432,31*,-98,-12
CC(C)(C)NC(=O)N1CCCN(C2CCN(Cc3ccccc3)C2=O)CC1 (stereo not drawn),7,6,2,10,-3
CC1=CC[C@]2(C)C[C@@H](O)[C@](O)(C(C)C)C2CC1 (stereo partly drawn),1,32*,6,1,2
COc1cccc(-c2cc(CNC(=O)Cc3ccccc3)no2)c1,3,0,0,17,5
O=C(c1cccs1)[C@@H]1[C@@H](C(=O)c2ccc3c(c2)OCO3)[C@]2(C(=O)Nc3ccccc32)[C@H]2C=Cc3ccccc3N12,-3,-225,38*,-63,-1
O=C(CC1CC1)N1CCOC2(CCCN(c3ncc(F)cn3)C2)C1 (stereo not drawn),5,4,-2,0,2
Cn1nc(C(=O)Nc2cccc(Br)c2)c(Cl)c1C(F)(F)F,2,3,9,0,5
CCSc1nnc(-c2nn(C)c3c2CN(S(=O)(=O)c2ccccc2F)CC3)n1C,0,17,6,6,0
COc1ccc(/C=C/C(=O)Nc2ccc3c(c2)OCCO3)cc1,-3,.,-2,.,-2
CCOc1ccc2c(c1)c(=O)c(C(=O)c1ccc(F)cc1)cn2CC(=O)Nc1ccccc1,4,0,38*,-1,28
Cc1ccccc1-c1nc(NC(=O)COc2ccc(F)cc2)no1,4,36*,2,6,4
COc1ccc(CN2CCC3(CC2)Nc2ccccc2C2=NCCN23)cc1OC,8,0,-27,5,2
COc1ccc(NC(=O)c2cc(-c3cccnc3)n[nH]2)cc1Cl,44*,94*,65*,91*,9
O=C(Nc1ccc(N2CCN(Cc3ccc(F)cc3)C2=O)nc1)C1CCC1,60*,63*,28,38*,-1
SMILES,USP17 inh,USP30 block,USP8 block,USP28 inh,USP10 inh
COCCNC(=O)CCCn1c(=O)c2cc(OC)c(OC)cc2n(CC(=O)N2CCCc3ccccc32)c1=O,22,29,8,8,0
Cc1ccc(NC(=O)c2cc(-c3ccncc3)n[nH]2)cc1Cl,2,0,22,36*,15
CCNC(=O)N1C[C@@H]2OCC(=O)N(Cc3ccccc3)[C@@H]2C1,3,6,14,5,0
Cc1cccc2cc(CNCCCN3CCOCC3)c(=O)[nH]c12,9,-8,10,0,-1
COc1cc(/C=C/C(=O)OCC(=O)Nc2ccc([N+](=O)[O-])cc2OC)ccc1O,.,66*,55*,84*,51*
O=C1OC2CC1N(C(=O)Nc1ccc(Cl)cc1)C2 (stereo not drawn),-7,8,-36,4,3
COc1cc(O)c2c(c1CC=C(C)C)OC(c1ccc(O)cc1)CC2=O (stereo not drawn),-46,-30,-24,2,-9
Cc1oc(-c2ccccc2F)nc1CS(=O)(=O)CC(=O)NCc1ccccc1Cl,46*,26,8,10,21
COc1ccc(-c2c(-c3ccc(OCCN4CCOCC4)cc3O)n[nH]c2C)cc1OC,1,-24,55*,-16,-2
O=C(CSc1n[nH]c(-c2cccs2)n1)N1CCc2sccc2C1,-9,-3,-48,0,2
O=C(N1CCCC1)C1(Cc2ccccc2-c2cccnc2)CCOCC1,0,0,1,-4,0
O=C(CCn1c(=S)oc2ccccc21)Nc1ccc(O)c(-c2nc3ccccc3o2)c1,-5,-47,33*,-15,-1
COC(=O)c1ccc2c(=O)n(-c3ccc(C)c(F)c3)c(N3CCC(C(N)=O)CC3)nc2c1,-7,0,-11,-9,-1
COc1ccc(C(=O)Nc2cc(-c3cccnc3)no2)cn1,0,15,-2,0,3
Cc1ccc(S(=O)(=O)c2cnc3ccccc3c2N2CCN(C)CC2)cc1,-7,-9,-4,-13,-5
Cc1ccc(N(Cc2nc3nc(C)cc(C)n3n2)S(=O)(=O)c2ccccc2)cc1,8,24,11,3,-2
Cc1cc(NC(=O)[C@H](Cc2ccccc2)NC(=O)c2cccc(F)c2)no1,28,0,9,-2,1
O=c1c2cnc3nc(-c4cccnc4)nn3c2ccn1C1CCCCC1,0,-5,11,-6,1
Cc1ccc(Cl)cc1NC(=O)CSc1ncnc2c1oc1ccccc12,31*,5,4,5,2
Cc1cc(C)cc(N2CCN(S(=O)(=O)c3c(C)cc(C)cc3C)CC2)c1,-67,-247,-31,-56,-3
COc1cc(C(=O)Nc2ccc3c(c2)OCCO3)ccc1OCC(=O)Nc1ccc(F)cc1,36*,-10,-6,14,0
COC(=O)c1ccc2c(c1)C(=O)c1ccccc1CO2,26,24,7,32*,3
COc1ccc(NC(=O)c2ccc(N3C(=O)N4CCc5c([nH]c6ccc(OC)cc56)[C@@]4(C)C3=O)cc2)cc1,23,18,31*,17,2
CCc1ccc(NC(=O)Cc2nnc(-c3ccc4ncccc4c3)o2)cc1,63*,43*,51*,21,-5
COC(=O)c1ccc(NC(=O)CS(=O)(=O)c2cn(CC(=O)N3CCCCC3)c3ccccc23)cc1,2,8,17,5,3
CC1(c2ncc(CNC(=O)c3n[nH]c4c3CCCC4)cn2)CCCCO1 (stereo not drawn),10,32*,-1,12,2
O=S(=O)(Nc1ccc2cn[nH]c2c1)c1ccc2c(c1)OCCO2,0,-1,-12,-4,4
